High-throughput results: PubChem, National Center for Advancing Translational Sciences (NCATS)
LmPK inh = qHTS Assay for Inhibitors of Leishmania Mexicana Pyruvate Kinase (LmPK); purified LmPK, Kinase-Glo ATP luminescence, 1 h; hit rate 0.37% among 290,000; Q27686; Potency, µM (doses to about 57.5 µM), for inactives: top-dose activity change, negative = inhibition, usual class: inhibitors; AID 1721, 2009; also: potency is read from the fitted curve at half-maximal effect; % is scaled to controls: 0 for no effect and ±100 for the full control effect
Target sequence (Q27686 whole entry, looked up): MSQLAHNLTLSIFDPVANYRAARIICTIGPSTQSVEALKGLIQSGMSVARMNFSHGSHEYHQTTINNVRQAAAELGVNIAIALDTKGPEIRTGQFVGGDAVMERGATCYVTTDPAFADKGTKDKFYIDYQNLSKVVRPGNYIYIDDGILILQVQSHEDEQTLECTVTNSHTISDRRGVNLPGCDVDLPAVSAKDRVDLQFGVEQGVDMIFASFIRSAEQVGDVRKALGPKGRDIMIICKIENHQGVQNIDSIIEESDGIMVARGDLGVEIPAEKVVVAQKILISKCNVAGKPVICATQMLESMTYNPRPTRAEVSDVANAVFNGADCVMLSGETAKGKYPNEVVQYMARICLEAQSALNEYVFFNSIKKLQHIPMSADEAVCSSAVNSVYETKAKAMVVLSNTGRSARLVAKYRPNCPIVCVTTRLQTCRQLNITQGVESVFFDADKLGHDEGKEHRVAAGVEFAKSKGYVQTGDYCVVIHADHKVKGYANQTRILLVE
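0.1 nM LmPK, 0.5 mM PEP, 0.1 mM ADP; 50 mM imidazole pH 7.2, 7 mM MgCl2, 50 mM KCl; 1 h RT. Kinase-Glo luminescence readout, normalized to no-enzyme (full inhibition) and uninhibited wells.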
CHX counter = Cycloheximide Counterscreen for Small Molecule Inhibitors of Shiga Toxin; max response, %; hit rate 12% among 300,000; cell reporter, cycloheximide protein synthesis inhibition counterscreen; AID 2314, 2010; in the data active = max response mostly above about 13%, no sharp cut-off; inactive = mostly below about 14%; also: read at 38.3 µM for the half of the compounds with a filed dose; 0% is about no effect
Sm TGR block = qHTS Assay for the Inhibitors of Schistosoma Mansoni Peroxiredoxins; purified TGR, DTNB reduction, TNB absorbance 405 nm; Potency, µM (titrated, usually from 114 µM), for the others: top-dose activity change, negative = inhibition, hits mostly inhibitors; hit rate 3% among 360,000; AID 485364, 2010; also: potency is read from the fitted curve at half-maximal effect; % is scaled to controls: 0 for no effect and ±100 for the full control effect; nearly all actives have a fitted effect of over 60% in size
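First, TGR (20 nM dispensed) and NADPH were mixed with compound. Second, a 15 min room-temperature incubation followed. Third, further NADPH and then DTNB were added to start the reaction. Finally, TNB absorbance was monitored kinetically.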
Shiga inhibitor = A qHTS for Small Molecule Inhibitors of Shiga Toxin | inhibition, % at 38.7 µM | Vero cells, Shiga toxin protein synthesis inhibition reporter | hit rate 9.2% among 290,000; in the data active = inhibition mostly above about 28%, no sharp cut-off; inactive = mostly below about 43%; also: 0% is about no effect
Giardia FBPA inh = qHTS Assay for Inhibitors of Fructose-1,6-bisphosphate Aldolase from Giardia Lamblia. purified Giardia FBPA. Potency, µM (series often up to 59.6 µM), inactives show at the top dose activity, negative = inhibition, most hits filed as inhibitors. hit rate 0.71% among 290,000; also: potency is read from the fitted curve at half-maximal effect; % is scaled to controls: 0 for no effect and ±100 for the full control effect; nearly all actives have a fitted effect of over 55% in size
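40 nM FBPA preincubated 10 min at RT with compound (up to 57.5 uM final), then substrate plus GAPDH/TPI/NAD/arsenate coupling and diaphorase/resazurin added. Fluorescence read after 20 min at RT, 525/598 nm.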
Tb PYK inh = qHTS of Trypanosoma Brucei Inhibitors | pyruvate kinase (Trypanosoma brucei), Q57TT1 | TbPYK enzyme, Kinase-Glo Plus ATP luminescence, 45 min | Potency, µM (series often up to 76.8 µM), for inactives: top-dose activity, negative = inhibition, actives largely listed as inhibitors | hit rate 0.12% among 410,000; also: potency is read from the fitted curve at half-maximal effect; % is scaled to controls: 0 for no effect and ±100 for the full control effect; nearly all actives have a fitted effect of over 50% in size
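Enzyme and substrate buffer are dispensed first and compound is pin-transferred. ADP at 130 uM final then starts the reaction, which runs 45 min at room temperature. Detection reagent is added for 10 min before luminescence is imaged.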
The depositor's hits bear a star; u = inconclusive; x = not tested or not shown; [ ] = dose if it differs, or a comment. Shown is part of a subset that was picked to be rich in hits. Unless noted, calls follow the shape of the dose curve; as a rule, active = well fitted curve in the direction sought with a large enough effect; inconclusive = small, poorly fitted or top-dose-only effect, or another doubt; inactive = no such curve, though single readings can be large; an effect the other way counts as inactive or inconclusive.

SMILES	LmPK inh	CHX counter	Sm TGR block	Shiga inhibitor	Giardia FBPA inh	Tb PYK inh
O=C(C1=C[C@H](c2csc3ccccc23)C[C@H](OCc2ccc(CO)cc2)O1)N1CCN(Cc2ccccc2)CC1	6%	-3	14µM*	-11	-17%	2%
COC(=O)C(Cc1cccc(C)n1)(c1ccccc1)c1ccccc1	6%	-6	15%	13	-2%	-2%
Cc1cc(S(=O)(=O)ON2C(=O)c3ccccc3C2=O)ccc1F	u	-5	0.79µM*	-3	-4%	0%
COC(=O)c1scc(-c2ccc(C)cc2)c1S(=O)(=O)Nc1cc(C)c(Cl)cc1OC	x	x	1%	x	x	5%
CCCCOc1ccc(S(=O)(=O)NCc2csc(-c3ccc(OC)cc3)n2)cc1	x	x	-2%	x	x	-2%
CCCCOC(=O)Nc1nnc(C(C)C)s1	2%	37*	-3%	119*	1%	3%
CCOc1ccccc1NC(=O)c1c(NCc2ccc(C)o2)sc2c1CCC(C)C2 (stereo not drawn)	x	x	4%	x	x	-7%
CCOC(=O)c1ccc(NC(=O)CN2C(=O)C(C)SC(C)C2=O)cc1 (stereo not drawn)	2%	11	0%	10	0%	6%
CCSc1ncc(Cl)c(C(=O)Nc2ccc(S(=O)(=O)N(C)c3ccccc3)cc2)n1	x	x	13%	x	x	1%
O=C(N/N=C/c1ccc(N2CCOCC2)o1)c1cccc(F)c1	-14%	34*	10µM*	85*	-28%	u
COC(=O)Cn1ncn2c(cc3oc(C)cc32)c1=O	2%	40*	-12%	76*	3%	-23%
O=C(NC(=S)N1CCOCC1)c1cc2ccccc2o1	u	12*	0%	70*	u	-21%
COc1ccccc1CNC(=O)C(=O)c1cn(CC(=O)N2CCOCC2)c2ccccc12	-9%	9	0%	29	x	-13%
C(=N\Nc1nc2ccccc2s1)/c1ccc2c(c1)OCO2	-8%	72*	0%	90*	0%	-7%
NNC(=O)c1ccc(Cn2cccn2)o1	-1%	20	17%	52*	-5%	3%
Cc1nn(Cc2ccccc2)c2c1C(c1ccco1)C(C#N)=C(N)O2 (stereo not drawn)	7%	1	50µM*	-21	u	-13%
CCCCCC(=O)/C=C/[C@@H]1[C@@H](C/C=C\CCCC(=O)O)[C@@H](O)C[C@H]1O	x	x	x	x	4%	x
COc1cccc(C(=O)NN2CC(O)=C(c3nc4ccccc4s3)C2=N)c1	2%	-2	2%	-13	2%	-7%
Cc1ccc(Nc2nnc(-c3ccncc3)s2)c(Br)c1	3%	27*	4%	26	7%	0%
Cc1cnc(NC(=O)/C=C/c2ccc(Br)o2)s1	-2%	16*	-1%	81*	1%	-2%
COc1cc(/C=C(\C#N)c2nc3ccccc3[nH]2)c([N+](=O)[O-])cc1OCc1ccccc1	1%	0	11%	26	-14%	-14%
CC(C)(C)C(=O)OCOC(=O)C1N2C(=O)CC2S(=O)(=O)C1(C)C (stereo not drawn)	x	x	x	x	x	2%
COc1ccc(NC(=O)CS(=O)(=O)Cc2nc(-c3ccc(C)cc3)oc2C)cc1	6%	-1	-33%	-1	-15%	0%
CC1=CC(c2ccc(Cl)cc2)n2nc(NC(=O)c3ccccc3)nc2N1 (stereo not drawn)	6%	-1	45µM*	-6	-1%	-3%
Cc1ccc(CSCCNC(=O)/C=C/c2ccccc2Cl)cc1	2%	32*	20%	6	0%	4%
SMILES	LmPK inh	CHX counter	Sm TGR block	Shiga inhibitor	Giardia FBPA inh	Tb PYK inh
Cc1nc2c(-c3ccccc3)cnn2c(N2CCOCC2)c1C	6%	47*	8%	98*	1%	-8%
C(=N\N=C\c1cccs1)/c1cccs1	13%	45*	10%	71*	1%	0%
Cc1cnc2c3c(cc(Cl)c2c1)-c1ccccc1S(=O)(=O)N3	x	73*	x	54*	x	x
c1ccc2[nH]c(CSc3nc4ccccc4s3)nc2c1	-8%	44*	1%	55*	3%	-5%
CCOc1ccc(C(=O)Nc2ccccc2OC(F)F)cc1	1%	10	2%	65*	0%	-1%
Cc1cccc(-c2c3c(=O)n(C)c(=O)n(C)c3cn2-c2cc(N)c(Cl)cc2Cl)c1	x	x	8%	x	x	21%
CCOc1ccccc1CNC(=O)c1ccc2c(c1)sc1nc(-c3cccc(OC)c3)cn12	x	x	2%	x	x	-2%
Fc1cccc(CSc2ccc(-c3cccs3)nn2)c1	x	x	1%	x	x	-1%
CCOC(=O)c1sc2cccc(F)c2c1N	2%	25*	-10%	25*	2%	4%
CCCN(CCC)CCCNC(=O)c1ccc2c(Cl)c3c(nc2c1)CCC3	0%	9	3%	3	5%	-1%
O=[N+]([O-])c1ccc(Cl)c2c1C1C=CCC1C(c1ccccn1)N2 (stereo not drawn)	-7%	-5	20µM*	-4	u	-27%
Cc1ccc(Cl)cc1N1CCN(C(=O)c2cc(S(=O)(=O)N3CCCC3)c[nH]2)CC1	x	x	6%	x	x	3%
CC(C)CNC(=O)c1oc2ccccc2c1COc1ccccc1	-1%	-5	-1%	-12	-2%	-6%
Cc1ccc(CNC(=O)Cn2cc3c(n2)-c2c(oc(C(=O)N4CCOCC4)c2C)CC3)cc1	x	x	-11%	x	x	2%
Clc1ccccc1C=NNc1ccccn1	x	x	x	x	x	-10%
O=C(/C=C/c1ccccc1Cl)NC1CCS(=O)(=O)C1 (stereo not drawn)	5%	-2	0%	3	-1%	-24%
C/C(N)=C(/C#N)C(=O)COC(=O)c1ccccc1Cc1ccccc1	0%	18*	-4%	22	-11%	-1%
COc1ccc(C(=O)Cn2nnc(-c3ccccc3F)n2)cc1	3%	12*	3%	3	0%	-3%
OCC1CSC(=S)N1Cc1ccccc1 (stereo not drawn)	x	x	x	x	x	-5%
COc1ccc(C(=O)Oc2ccc(/C=N/O)cc2)cc1	1%	74*	2%	83*	9%	x
O=C1C(=O)N(Cc2ccncc2)C(c2ccccc2F)/C1=C(\O)c1ccc2c(c1)OCCO2 (stereo not drawn)	-1%	8	-7%	23	20%	8%
N#C/C(=C\c1ccc(OC(=O)c2ccc(Br)s2)cc1)c1nc2ccccc2[nH]1	1%	22*	-11%	38*	0%	-12%
CCOC(=O)CNC(=O)c1sc(NC(=O)c2cccc(F)c2)nc1C	-10%	26*	5%	66*	-9%	-1%
COC(=O)c1cccc(Nc2nn3c(=O)c4cc5c(cc4nc3s2)OCO5)c1	x	x	0%	x	x	-3%
COc1ccc(N=C(N)N=C(N)N)c(OC)c1	-5%	-1	-9%	-10	8%	-5%
